{"source": "paper PMC8384837", "about": "“Expanding the binding specificity for RNA recognition by a PUF domain”", "assay_in_all_cases": "yeast three-hybrid, YBZ-1, SC-Leu-His + 0.5 mM 3-AT, 4 days", "conditions_in_all_cases": "tags: N-Gal4 AD-HA kept; label: inside an RPR1-promoter hybrid RNA with tandem MS2 sites; ssRNA", "key": {"[1]": {"target": "PUM1 PUF domain R4-PWV (Homo sapiens, UniProt Q14671 828-1176, N971P;H972W;Q975V)", "method_in_brief": "(§1)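 Each repeat of the Pumilio-1 PUF domain was randomized at its three base-contacting residues, and these libraries were co-expressed from a centromeric plasmid with matching RNA elements in strain YBZ-1. After four days on SC-Leu (input) or SC-Leu-His + 0.5 mM 3-AT (selection), the repeat regions were PCR-amplified and Illumina-sequenced. The interaction score compares variant frequency between input and selection as a log change, computed in log2 with a pseudocount of 1 for absent variants.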"}, "[2]": {"target": "PUM1 PUF domain R4-APG (Homo sapiens, UniProt Q14671 828-1176, N971A;H972P;Q975G)", "method_in_brief": "as §1"}, "[3]": {"target": "T1, PUM1 PUF domain R6-LWM (Homo sapiens, UniProt Q14671 828-1176, N1043L;Y1044W;Q1047M)", "T1 sequence": "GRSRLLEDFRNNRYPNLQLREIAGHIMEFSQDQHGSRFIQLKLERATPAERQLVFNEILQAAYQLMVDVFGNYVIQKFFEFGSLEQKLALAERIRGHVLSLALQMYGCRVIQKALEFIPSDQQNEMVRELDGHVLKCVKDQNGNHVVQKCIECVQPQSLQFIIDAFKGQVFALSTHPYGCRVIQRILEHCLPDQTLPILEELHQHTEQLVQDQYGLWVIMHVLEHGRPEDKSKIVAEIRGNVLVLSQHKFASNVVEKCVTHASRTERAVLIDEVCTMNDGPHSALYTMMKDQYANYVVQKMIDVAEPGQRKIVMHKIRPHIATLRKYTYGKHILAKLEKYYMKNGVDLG", "method_in_brief": "as §1"}, "[4]": {"target": "T2, PUM1 PUF domain R6-NHW (Homo sapiens, UniProt Q14671 828-1176, Y1044H;Q1047W)", "T2 sequence": "T1 sequence with L216N, W217H, M220W", "method_in_brief": "as §1"}, "[5]": {"target": "PUM1 PUF domain R8-RHM (Homo sapiens, UniProt Q14671 828-1176, N1122R;Y1123H;Q1126M)", "method_in_brief": "as §1"}, "[6]": {"target": "PUM1 PUF domain R5-RGM (Homo sapiens, UniProt Q14671 828-1176, C1007R;R1008G;Q1011M)", "method_in_brief": "as §1"}, "[7]": {"target": "PUM1 PUF domain R5-KNW (Homo sapiens, UniProt Q14671 828-1176, C1007K;R1008N;Q1011W)", "method_in_brief": "as §1"}, "[8]": {"target": "PUM1 PUF domain R3-TTE (Homo sapiens, UniProt Q14671 828-1176, C935T;R936T;Q939E)", "method_in_brief": "as §1"}, "[9]": {"target": "PUM1 PUF domain R7-KHR (Homo sapiens, UniProt Q14671 828-1176, S1079K;N1080H;E1083R)", "method_in_brief": "as §1"}, "[10]": {"target": "PUM1 PUF domain R3-FYA (Homo sapiens, UniProt Q14671 828-1176, C935F;R936Y;Q939A)", "method_in_brief": "as §1"}}, "note": "Where a chain is given by its changes, count along the chain named.", "data": [{"sequence": "GGCUAGAACUAGUGGAUCCCCCGGCGCCCGGCGGCUCGAGCCCGGGUAAGUGUAUAUAGUCUGCAUGCCGCCGGGCGCCAUGCCUGCAGGUCGACUCUAGAAAACAUG", "values": [{"measurement": "binding signal", "setting": "[1]", "result": "6.68 log2 enrichment (interaction score)"}, {"measurement": "binding signal", "setting": "[2]", "result": "4.91 log2 enrichment (interaction score)"}]}, {"sequence": "GGCUAGAACUAGUGGAUCCCCCGGCGCCCGGCGGCUCGAGCCCGGGUAAGUGUAAAUAGUCUGCAUGCCGCCGGGCGCCAUGCCUGCAGGUCGACUCUAGAAAACAUG", "values": [{"measurement": "binding signal", "setting": "[3]", "result": "4.73 log2 enrichment (interaction score)"}, {"measurement": "binding signal", "setting": "[4]", "result": "2.25 log2 enrichment (interaction score)"}, {"measurement": "binding signal", "setting": "[1]", "result": "6 log2 enrichment (interaction score)"}, {"measurement": "binding signal", "setting": "[2]", "result": "4.82 log2 enrichment (interaction score)"}, {"measurement": "binding signal", "setting": "[5]", "result": "4.13 log2 enrichment (interaction score)"}]}, {"sequence": "GGCUAGAACUAGUGGAUCCCCCGGCGCCCGGCGGCUCGAGCCCGGGUAAGUGUCAAUAGUCUGCAUGCCGCCGGGCGCCAUGCCUGCAGGUCGACUCUAGAAAACAUG", "values": [{"measurement": "binding signal", "setting": "[6]", "result": "2.26 log2 enrichment (interaction score)"}]}, {"sequence": "GGCUAGAACUAGUGGAUCCCCCGGCGCCCGGCGGCUCGAGCCCGGGUAAGUGUUAAUAGUCUGCAUGCCGCCGGGCGCCAUGCCUGCAGGUCGACUCUAGAAAACAUG", "values": [{"measurement": "binding signal", "setting": "[7]", "result": "2.79 log2 enrichment (interaction score)"}, {"measurement": "binding signal", "setting": "[6]", "result": "3.6 log2 enrichment (interaction score)"}]}, {"sequence": "GGCUAGAACUAGUGGAUCCCCCGGCGCCCGGCGGCUCGAGCCCGGGUAAGUGUAAGUAGUCUGCAUGCCGCCGGGCGCCAUGCCUGCAGGUCGACUCUAGAAAACAUG", "values": [{"measurement": "binding signal", "setting": "[8]", "result": "5.3 log2 enrichment (interaction score)"}]}, {"sequence": "GGCUAGAACUAGUGGAUCCCCCGGCGCCCGGCGGCUCGAGCCCGGGUAAGUGUACAUAGUCUGCAUGCCGCCGGGCGCCAUGCCUGCAGGUCGACUCUAGAAAACAUG", "values": [{"measurement": "binding signal", "setting": "[1]", "result": "5.39 log2 enrichment (interaction score)"}, {"measurement": "binding signal", "setting": "[2]", "result": "0.78 log2 enrichment (interaction score)"}]}, {"sequence": "GGCUAGAACUAGUGGAUCCCCCGGCGCCCGGCGGCUCGAGCCCGGGUAAGUCUAAAUAGUCUGCAUGCCGCCGGGCGCCAUGCCUGCAGGUCGACUCUAGAAAACAUG", "values": [{"measurement": "binding signal", "setting": "[9]", "result": "5.64 log2 enrichment (interaction score)"}]}, {"sequence": "GGCUAGAACUAGUGGAUCCCCCGGCGCCCGGCGGCUCGAGCCCGGGUAAGUGUAAUUAGUCUGCAUGCCGCCGGGCGCCAUGCCUGCAGGUCGACUCUAGAAAACAUG", "values": [{"measurement": "binding signal", "setting": "[10]", "result": "4.01 log2 enrichment (interaction score)"}]}]}
